Hits are enriched below; roughly 15% of the tested compounds scored in any of these assays.
Pf growth 48h – inhibits P. falciparum growth in the first generation, 48 h | 310,000 compounds, 5.9% hits | AID 504832 | P. falciparum luciferase growth in erythrocytes, 48 h | Potency, µM (highest dose often 28.7 µM), most hits filed as inhibitors
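Parasite viability was followed by luminescence of a genomically integrated firefly luciferase. Cultures held 0.1% parasitemia at 2% hematocrit (final), incubated under 5% CO2 at 37 C.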
HCMV inh – inhibitors of human cytomegalovirus; HFF cells, HCMV-luciferase reporter, 72 h; stronger effect = lower value; activity change, negative = inhibition, % at 57.5 µM; 410,000 compounds, 4.5% hits; AID 1259415; in the data active means activity change below about -60%; inconclusive means no clear call, values can overlap the other calls; inactive means above about -39%
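Human foreskin fibroblasts infected with luciferase-reporter HCMV at MOI 1 PFU/cell, compounds at two doses. Luciferase measured 72 h post infection; normalized to buffer-only basal and Salinomycin (10uM) controls.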
HCV inh – HCV inhibition | Huh7.5.1 HCVcc-Cre infection, luciferase reporter, 44 h | Potency, µM (top dose mostly 41.8 µM), hits mostly inhibitors | 340,000 compounds, 3.4% hits
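1,000 cells/well; 4 h culture; + compound; + HCVcc-Cre (~0.5 moi); 44 h; luciferase substrate, RT 15 min; read 15 sec.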
SARS PLP yeast – blocks SARS-CoV papain-like protease in a yeast assay; S. cerevisiae expressing SARS-CoV PLpro, growth rescue; Potency, µM (titrated, usually from 32.9 µM), hits mostly activators; 330,000 compounds, 0.19% hits; AID 485353; calls by dose curve; further: nearly all actives have a fitted effect of over 55% in size
Sm TGR block – inhibitors of Schistosoma mansoni thioredoxin glutathione reductase; Q962Y6; purified TGR, DTNB reduction, TNB absorbance 405 nm; Potency, µM (highest dose often 114 µM), hits mostly inhibitors; 360,000 compounds, 3% hits; AID 485364; further: nearly all actives have a fitted effect of over 60% in size
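Kinetic colorimetric format: TGR-catalysed, NADPH-driven DTNB reduction monitored via TNB absorbance. Enzyme dispensed at 20 nM; compound exposure 15 min at room temperature before reaction start.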
Pf growth 96h – P. falciparum growth inhibition at 96 hours; 320,000 compounds, 6.9% hits; Potency, µM (series often up to 28.7 µM), usual class: inhibitors; AID 504834; P. falciparum luciferase reporter growth, 96 h
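Two parasite generations (96 h, 37 C, 5% CO2) of compound exposure in infected erythrocytes (0.05% parasitemia, 2% hematocrit). Luciferase-reporter P. falciparum; decreased luminescence indicates inhibited growth, aimed at apicoplast-acting delayed death.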
Of the large screens only hits and unclear results are named; the others gave an inactive call; ! = not active in a repeat. Unless noted, the call rests on the fitted dose curve; in most records, active means well fitted curve in the direction sought with a large enough effect; inconclusive means small, poorly fitted or top-dose-only effect, or another doubt; inactive means no such curve, though single readings can be large; an effect the other way counts as inactive or inconclusive.

CN(C)c1ccc(P(=O)(OCc2ccccc2)C(O)c2ccc(Cl)cc2)cc1 (centres undefined)	Pf growth 48h inconclusive, Pf growth 96h inconclusive
Cc1nc(-c2ccc(Cl)cc2)sc1CCNC(=O)c1ccc(C(F)(F)F)cc1	none (no result: Pf growth 48h, HCV inh, SARS PLP yeast, Pf growth 96h)
CC1=C(Nc2ccc(C(=O)O)cc2)C(=O)c2ccccc2C1=O	HCV inh inconclusive, Sm TGR block 22µM
O=C(O)c1ccc(S(=O)(=O)N2CCC(n3nnc4cc(C(F)(F)F)ccc43)CC2)cc1	Pf growth 96h inconclusive
CCOC(=O)Cn1nnnc1C(CC)N(Cc1ccccc1)Cc1cc2cc(C)ccc2[nH]c1=O (centres undefined)	Pf growth 96h inconclusive (no result: Pf growth 48h)
COc1ccc(C2=NC(=O)/C(=C\c3cc(OC)c(OC)c(OC)c3)O2)cc1	Pf growth 96h 0.93µM
[O-][n+]1c2ccccc2c2n1CCN1CCOC21c1ccc(Cl)cc1 (centres undefined)	Pf growth 48h inconclusive, HCV inh inconclusive, Pf growth 96h inconclusive
C[n+]1ccccc1/C=C/c1ccccc1Cl	Pf growth 48h 1.5µM, HCMV inh -79, HCV inh inconclusive, Sm TGR block 22µM, Pf growth 96h inconclusive
CCC(C)[C@H](NC(=O)N1CCCC1)C(=O)O (some centres undefined)	Pf growth 96h 6.57µM (no result: Pf growth 48h)
Cc1onc(-c2ccccc2)c1CNC(=O)Nc1cccc(Cl)c1	HCV inh inconclusive, Pf growth 96h 9.28µM
Cc1ccc(S(=O)(=O)N/N=C\c2ccc([N+](=O)[O-])o2)cc1C	Pf growth 96h 4.15µM
CCn1ncc(C2=NOC(C(=O)Nc3cccc(O)c3)C2)c1C (centres undefined)	Pf growth 48h inconclusive, Pf growth 96h inconclusive
c1ccc(-c2nnc(C3CC(c4ccncc4)=NO3)o2)cc1 (centres undefined)	none (no result: Pf growth 48h, SARS PLP yeast, Sm TGR block, Pf growth 96h)
Fc1ccc(-n2cc(-c3ccccc3)c3c(NC4CCCCC4)ncnc32)cc1	none (no result: Pf growth 48h, HCV inh, SARS PLP yeast, Pf growth 96h)
COC(=O)C1=C(C)N(C)C(=O)/C1=C\c1ccco1	HCV inh inconclusive
CCn1nc(NC(=O)c2ccncc2)c2cc3cccc(C)c3nc21	HCV inh inconclusive, Pf growth 96h 2.1µM
Cc1ccc(-n2ncc3c(SCc4ccccn4)ncnc32)c(C)c1	Pf growth 48h inconclusive, HCMV inh -101.4, HCV inh inconclusive, Pf growth 96h inconclusive
O=C(OCC(=O)c1ccc(Cl)cc1Cl)c1ccc2c(c1)C(=O)N(c1cccc3ncccc13)C2=O	none
COc1ccc(C(CNC(=O)c2ccc(C)c(S(=O)(=O)Nc3ccccc3OC)c2)N2CCCC2)cc1 (centres undefined)	Pf growth 48h 4.15µM, Pf growth 96h inconclusive
C=CCc1ccc(OCC(O)CN2CCN(c3ccccc3)CC2)c(OC)c1 (centres undefined)	HCMV inh -61.8, Pf growth 96h inconclusive
Cc1ccc(C(=O)O)cc1NC(=S)NC(=O)c1ccc(-c2ccc(Cl)cc2)o1	Sm TGR block 10µM
Cc1cccc(-n2nc(C(=O)c3ccco3)cc(-c3nc4ccccc4[nH]3)c2=N)c1	Pf growth 48h inconclusive, HCV inh inconclusive, Pf growth 96h inconclusive
COc1ccc(NC(=O)CCCS(=O)(=O)c2nc(-c3ccccc3OC)cc(C(F)(F)F)n2)c(OC)c1	none (no result: Pf growth 48h, HCV inh, SARS PLP yeast, Pf growth 96h)
COc1ccc(Cl)cc1NS(=O)(=O)c1cccc(C(=O)NCC(c2ccco2)N2CCCC2)c1 (centres undefined)	Pf growth 96h inconclusive
CCOc1ccc(-c2cc(NC(=O)Nc3ccc(Cl)cc3)c(C(=O)OC)s2)cc1	none (no result: Pf growth 48h, HCV inh, SARS PLP yeast, Pf growth 96h)
Cc1cc(C)n(-c2ccc(C(=O)Nc3cccc([N+](=O)[O-])c3)cc2)n1	HCMV inh inconclusive, HCV inh 11µM
CO[C@@]1(NC(=O)C2SC(=C(C(N)=O)C(=O)O)S2)C(=O)N2C(C(=O)O)=C(CSc3nnnn3C)CS[C@@H]21 (some centres undefined)	Sm TGR block 40µM (no result: SARS PLP yeast)
COc1ccc(C(CNC(=O)COc2cccc(C(F)(F)F)c2)N2CCCC2)cc1 (centres undefined)	Pf growth 48h 10.4µM, HCV inh inconclusive, Pf growth 96h 11.7µM
CC(C)CC(NS(=O)(=O)c1ccc2c(c1)oc(=O)n2C)C(=O)N1CC=C(c2ccccc2)CC1 (centres undefined)	SARS PLP yeast inconclusive, Pf growth 96h 10µM (no result: Pf growth 48h)
CCOC(=O)N1CCN(Cc2c(O)ccc3ccccc23)CC1	Sm TGR block 0.28µM
O=C(Nc1cccc(S(=O)(=O)c2cccc(NC(=O)c3ccco3)c2)c1)c1ccco1	Pf growth 48h 13µM, HCMV inh -69, HCV inh 11µM, Pf growth 96h 12µM
COC(=O)c1ccc(COc2cccc(C)c2C)cc1	none
COc1ccc2cc(C(=O)C3CCCN(Cc4cccc(C)n4)C3)ccc2c1 (centres undefined)	Pf growth 48h 0.657µM, HCMV inh -67.5, HCV inh inconclusive, Pf growth 96h inconclusive
CCOC(=O)CN1C(=O)N[C@@H](CCc2ccccc2)[C@H](C(=O)OC)[C@H]1C	none (no result: Pf growth 48h, SARS PLP yeast, Sm TGR block, Pf growth 96h)
COc1cccc(NC(=O)COC(=O)C2CC3CCCC(C2)C3=O)c1 (centres undefined)	Pf growth 48h inconclusive
CC(C)C[C@H](NC(=O)OC(C)(C)C)C(=O)N[C@@H](CO)[C@H](O)[C@@H]1C[C@@H]1C(=O)NC1CCCCC1	HCMV inh inconclusive, Pf growth 96h inconclusive
COc1ccc(-c2ccnc3nc(N4CCN(c5ccccc5)CC4)nn23)cc1	Pf growth 48h inconclusive, HCV inh inconclusive, Pf growth 96h 9.28µM
COc1cccc(CNC(=O)c2c(C)nn(-c3ccc(F)cc3)c2-n2cccc2)c1	none (no result: Pf growth 48h, HCV inh, SARS PLP yeast, Pf growth 96h)
CC1CCN(S(=O)(=O)c2ccc3ncn(CC(=O)N4CCN(C)CC4)c(=O)c3c2)CC1	HCMV inh inconclusive
O=C1N(Cc2ccccc2)CC2(Br)COCOC12O (centres undefined)	none (no result: Pf growth 48h, SARS PLP yeast, Sm TGR block, Pf growth 96h)
Cc1ccc(C(=O)COC(=O)c2ccc3c(c2)C(=O)N(c2cccc4ncccc24)C3=O)cc1	HCMV inh -94
COc1ccc(/C=C/C2=CCN(C)CC2)cc1	Sm TGR block 32µM
CCCCCOC(=O)Cc1c(C)nc(-c2ccccc2)[nH]c1=O	Pf growth 48h 1.9µM, Pf growth 96h inconclusive
COc1ccc(C(=O)C2CCCN(C(=O)CCC3=NNC(=O)CC3)C2)c(C)c1 (centres undefined)	Pf growth 96h 10µM

Screening results (PubChem BioAssay)
